tested on: Pseudomonas aeruginosa PA14 dppBCDF deletion mutant; assay: respiration area under curve with compound as sole nitrogen source, 24 h (OmniLog AUC (arbitrary units)); higher = more respiration / better utilisation as nitrogen source, active = 2000 or more; extreme values may be limits of the assay
Procedure: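 Biolog Phenotype MicroArray plates PM6-PM8: each di/tripeptide is the sole nitrogen source. Tetrazolium reduction was read in the OmniLog every 15 min for 24 h at 37°C and summarised as area under the respiration curve (arbitrary units). Values below 2000 count as no respiration. Strain is the dipeptide ABC transporter deletion mutant.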

Row | SMILES | respiration area under curve
1 | NC(N)=NCCC[C@H](NC(=O)[C@@H](N)Cc1c[nH]c2ccccc12)C(=O)O (plate: PM7) | 11800 (active)
2 | NC(N)=NCCC[C@H](N)C(=O)N[C@@H](CC(=O)O)C(=O)O (plate: PM6) | 7880 (active)
3 | NC(=O)CC[C@H](NC(=O)[C@@H](N)Cc1ccc(O)cc1)C(=O)O (plate: PM7) | 10600 (active)
4 | CC(C)C[C@H](NC(=O)[C@@H](N)C(C)C)C(=O)O (plate: PM7) | 3160 (active)
5 | CC[C@H](C)[C@H](N)C(=O)N[C@@H](CCCN=C(N)N)C(=O)O (plate: PM6) | 8420 (active)
6 | CC(C)C[C@H](N)C(=O)NCC(=O)NCC(=O)O (plate: PM8) | 5290 (active)
7 | N[C@@H](Cc1ccc(O)cc1)C(=O)N[C@@H](Cc1ccc(O)cc1)C(=O)O (plate: PM7) | 4900 (active)
8 | C[C@H](NC(=O)[C@@H](N)CCCN=C(N)N)C(=O)O (plate: PM6) | 8890 (active)
9 | O=C(O)[C@H](CO)NC(=O)[C@@H]1CCCN1 (plate: PM8) | 1290 (inactive)
10 | N[C@@H](Cc1c[nH]c2ccccc12)C(=O)N[C@@H](CO)C(=O)O (plate: PM7) | 106 (inactive)
11 | CC(C)C[C@H](N)C(=O)N1CCC[C@H]1C(=O)O (plate: PM8) | 0 (inactive)
12 | CSCC[C@H](N)C(=O)N1CCC[C@H]1C(=O)O (plate: PM7) | 0 (inactive)
13 | C[C@H](N)C(=O)N[C@@H](CC(=O)O)C(=O)O (plate: PM8) | 2510 (active)
14 | CSCC[C@H](N)C(=O)N[C@@H](CC(C)C)C(=O)O (plate: PM7) | 247 (inactive)
15 | CC(C)C[C@H](NC(=O)[C@@H](N)Cc1c[nH]c2ccccc12)C(=O)O (plate: PM7) | 1830 (inactive)
16 | CC(C)[C@H](N)C(=O)N[C@@H](CCC(N)=O)C(=O)O (plate: PM8) | 1010 (inactive)
17 | CC[C@H](C)[C@H](N)C(=O)N[C@H](C(=O)O)C(C)C (plate: PM6) | 545 (inactive)
18 | CC(C)C[C@H](NC(=O)[C@@H](N)CO)C(=O)O (plate: PM7) | 3310 (active)
19 | NCC(=O)N[C@@H](CCCN=C(N)N)C(=O)O (plate: PM6) | 7970 (active)
20 | N[C@@H](Cc1c[nH]c2ccccc12)C(=O)N[C@@H](CC(=O)O)C(=O)O (plate: PM7) | 0 (inactive)

Row | SMILES | respiration area under curve
21 | NC(=O)CC[C@H](N)C(=O)N[C@@H](CCC(=O)O)C(=O)O (plate: PM8) | 3750 (active)
22 | N[C@@H](CC(=O)O)C(=O)N[C@@H](Cc1ccccc1)C(=O)O (plate: PM6) | 15.5 (inactive)
23 | CC(C)C[C@@H](N)C(=O)NCC(=O)O (plate: PM8) | 0 (inactive)
24 | CC(C)C[C@H](NC(=O)[C@@H](N)CC(=O)O)C(=O)O (plate: PM6) | 0 (inactive)
25 | CSCC[C@H](NC(=O)[C@@H](N)Cc1ccccc1)C(=O)O (plate: PM8) | 269 (inactive)
26 | CSCCC(NC(=O)C(N)CC(C)C)C(=O)O (stereo not given) (plate: PM6) | 686 (inactive)
27 | CC(C)C(NC(=O)C1CCCN1)C(=O)O (stereo not given) (plate: PM8) | 134 (inactive)
28 | CSCC[C@H](N)C(=O)N[C@@H](Cc1ccc(O)cc1)C(=O)O (plate: PM8) | 55.2 (inactive)
29 | N[C@@H](Cc1ccccc1)C(=O)N[C@@H](Cc1ccccc1)C(=O)O (plate: PM7) | 2740 (active)
30 | CC[C@H](C)[C@H](NC(=O)[C@@H](N)CC(C)C)C(=O)O (plate: PM6) | 3260 (active)
31 | C[C@H](N)C(=O)N[C@@H](CCC(N)=O)C(=O)O (plate: PM8) | 3540 (active)
32 | CCC(C)C(N)C(=O)NC(CC(N)=O)C(=O)O (stereo not given) (plate: PM8) | 488 (inactive)
33 | C[C@H](NC(=O)[C@@H](N)CO)C(=O)O (plate: PM7) | 2670 (active)
34 | CC(C)C[C@H](N)C(=O)N[C@H](C(=O)O)C(C)C (plate: PM7) | 9340 (active)
35 | C[C@H](NC(=O)[C@@H]1CCCN1)C(=O)O (plate: PM7) | 103 (inactive)
36 | CC(C)C[C@H](N)C(=O)N[C@H](CC(C)C)C(=O)O (plate: PM8) | 0 (inactive)
37 | CC(C)C[C@H](N)C(=O)N[C@@H](CC(N)=O)C(=O)O (plate: PM8) | 10700 (active)
38 | N[C@@H](CO)C(=O)N[C@@H](Cc1ccc(O)cc1)C(=O)O (plate: PM7) | 1890 (inactive)
39 | NC(=O)C[C@H](NC(=O)[C@@H](N)CO)C(=O)O (plate: PM8) | 10400 (active)
40 | NC(=O)CC[C@H](NC(=O)[C@@H](N)CC(=O)O)C(=O)O (plate: PM8) | 5.25 (inactive)
